Screens as filed in PubChem BioAssay.
HSF1 activator – HSF-1 activators, primary screen, NIH3T3-HGL cells, MG132 stress, luminescence, single point; hit rate 1.7% among 300,000; activation, % at 9 µM; AID 504408, 2011; NIH3T3-HGL HSF-1 luciferase reporter, 8 h; 100% = twice DMSO control signal;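 active means mean replicate activation of at least 50% with a set share of replicates each reaching 50%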;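 further: 0% = median of the neutral control wells and 100% = twice that signal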
HSF1 inh – HSF1 inhibitors in luciferase reporter cells, primary screen, cell-based, NIH3T3, luminescence. activity change, negative = inhibition, % at 7.5 µM (by protocol). AID 2098, 2009. hit rate 0.77% among 300,000. NIH3T3-HGL HSE-luciferase, MG132-induced, luminescence 8 h; active compounds read low;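 active means more than half of replicate wells show activity change below -50%, luminescence cut by over half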;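 further: luciferase reports HSF-1 transcriptional activity via heat shock element; 0% = median of DMSO wells and -100% = zero luminescence signal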
HIF act – HIF pathway transcriptional activators, primary screen, cell-based, U2OS HRE-luciferase, luminescence; activation, % at 7.5 µM (by protocol); U2OS HRE-luciferase reporter; normalized: DMSO 0%, desferrioxamine 100%; hit rate 0.32% among 300,000; AID 1910, 2009;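 active means mean activation of at least 10% of the iron chelator positive control signal, with at least half of replicates also reaching 10%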
HSP90 inh – HSP90 inhibitors, primary screen, cell lysate, luminescence; Rabbit reticulocyte lysate, luciferase refolding luminescence, 3 h; hit rate 0.91% among 290,000; inhibition, % at 5.6 µM; AID 1789, 2009;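 active means inhibition above the screen-wide mean plus 3 SD, computed separately per campaign, cut at about 16% in these data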;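 further: 0% = DMSO wells and 100% = 60 µM geldanamycin wells; inhibitors lower the luminescence because luciferase stays unfolded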
ARNT TACC3 PPI – disruptors of ARNT/TACC3 protein interaction, primary screen, biochemical, AlphaScreen, single concentration. Transforming acidic coiled-coil-containing protein 3 (Homo sapiens), Q9Y6A5. AlphaScreen His-ARNT PAS-B/GST-TACC3 binding, luminescence; TACC3 fragment carries E629A point mutation. inhibition, % at 9.99 µM. hit rate 0.66% among 390,000;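 active means mean inhibition of replicates at least 50% and at least half of replicates each reaching 50%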;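 further: 0% = complete ARNT plus TACC3 wells and 100% = ARNT alone without TACC3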
* marks the source's active call; other numbers are inactive results; ? = inconclusive; · = not tested or not shown. Only some compounds are listed: those with a hit (about 3.1% of all), similar ones and a draw of the others.

SMILES | HSF1 activator | HSF1 inh | HIF act | HSP90 inh | ARNT TACC3 PPI
O=C(NCCc1ccc(Cl)cc1)c1ccc(Br)s1 | 67* | 53 | 3 | -2 | -10
COc1ccc(N(C(=O)CCl)C(C(=O)NCCc2ccccc2)c2cccs2)cc1Cl (stereo not given) | 18 | 14 | -5 | 1 | -9
CNC(=O)C[C@@H]1CC[C@H]2[C@H](COc3ccc(NC(=O)c4ccc(F)c(F)c4)cc3C(=O)N2C)O1 | · | · | · | · | -19
Cc1ccc(CN2CCN(Cc3cccc(OCCO)c3)CC2CCO)o1 (stereo not given) | -89 | -86* | 0 | 5 | 26
C/C=C/c1ccc2c(c1)O[C@@H](CN(C)C(=O)Cc1ccccc1)[C@H](C)CN([C@H](C)CO)S2(=O)=O | · | · | · | · | 7
N#Cc1cccn1-c1nccs1 | -89 | -86* | 0 | 2 | -12
O=C(C[C@@H]1C=C[C@@H](NC(=O)CN2CCOCC2)[C@H](CO)O1)NC1CCC1 | · | · | · | · | -6
O=C(CC1CC1)N[C@H]1CC[C@@H](CCNS(=O)(=O)c2ccc(Cl)cc2)O[C@H]1CO | · | · | · | · | -7
NC1=C(Br)C(=O)c2ccccc2C1=O | 31 | 7 | 0 | 9 | 36
CO[C@H]1CN(C)C(=O)c2ccc(NC(=O)Nc3ccccc3)cc2OC[C@H](C)N(C(=O)Nc2c(C)noc2C)C[C@H]1C | · | · | · | · | -7
Cc1ccccc1C(=O)NCCSc1ccccc1 | 54* | 29 | 3 | 3 | -1
COCC(=O)Nc1ccc2c(c1)OC[C@@H](C)N(C(=O)c1ccccc1)C[C@H](C)[C@@H](OC)CN(C)C2=O | · | · | · | · | -8
COc1ccc(N2C(=O)c3ccccc3C2=O)cc1 | 32 | 5 | 0 | -2 | 16
CCOC(=O)C(C)Sc1nc(-c2ccccn2)ncc1OC (stereo not given) | 3 | 1 | 0 | 7 | 60*
Cc1cc(Br)c2[nH]cc(CCNC(=O)c3ccco3)c2c1 | -77 | -69* | 0 | -6 | 4
C=CC1CN(S(=O)(=O)c2ccc(Br)cc2)C(=O)N1c1ccc(Br)cc1 (stereo not given) | · | · | · | · | -1
CN1C(=O)c2cc(NS(=O)(=O)c3ccc(F)cc3)ccc2OC[C@@H]2O[C@@H](CC(=O)O)CC[C@@H]21 | · | · | · | · | -16
O=C(COC(=O)Cn1cnc2ccccc21)Nc1cc2c(cc1Cl)C(=O)c1ccccc1C2=O | 74* | 52 | 5 | -3 | -7
CO[C@@H]1CN(C)C(=O)c2cc(NC(=O)Nc3ccccc3)ccc2OC[C@H](C)N(C(=O)CC2CC2)C[C@H]1C | · | · | · | · | -1
C[C@H]1CCCCO[C@@H](CN(C)CC2CCCCC2)[C@@H](C)CN([C@@H](C)CO)C(=O)c2cc(NC(=O)Cc3ccccc3)ccc2O1 | · | · | · | · | -3
Cc1ccc(NC(=O)c2ccc(CSc3nnc(C)s3)cc2)cc1 | ? | 15 | 1 | 2 | -3
CN(C)CC(=O)N[C@@H]1CC[C@@H](CCn2cc(C3CCCC3)nn2)O[C@@H]1CO | · | · | · | · | -3
O=C(O)Cc1ccc2sc(-c3ccccc3)nc2c1 | -1 | -6 | 0 | 0 | -6
C[C@@H]1CN([C@@H](C)CO)C(=O)Cc2cc(NC(=O)Nc3ccc(C(F)(F)F)cc3)ccc2O[C@H]1CN(C)C(=O)Nc1ccccc1 | · | · | · | · | 1
O=C(CS(=O)(=O)c1ccccc1)Nc1ccc(N2CCOCC2)cc1 | 4 | 0 | 20* | 3 | -9
SMILES | HSF1 activator | HSF1 inh | HIF act | HSP90 inh | ARNT TACC3 PPI
COC(=O)c1c(C)[nH]c(C)c1-c1cccc([N+](=O)[O-])c1 | -93 | -91* | 0 | -3 | 5
O=C(C[C@H]1CC[C@H]2[C@@H](COC[C@H](O)CN2C(=O)Nc2ccccc2)O1)NCCc1ccncc1 | · | · | · | · | 6
O=C(Oc1ccc(C(=S)N2CCOCC2)cc1Br)c1cc(Cl)ccc1Cl | 78* | 19 | 0 | 3 | -2
Cc1ccccc1CN1CCN(C(=O)CC(C)C)CC1 | -88 | -86* | -1 | 1 | -43
COc1ccc(-c2cc(C(F)(F)F)nc(S(=O)(=O)CCCC(=O)Nc3cc(C)on3)n2)cc1OC | 223* | 226 | 12* | 0 | 10
CN(C)C=NC(=O)c1cn(-c2ccc(F)cc2)c(=O)c2ccccc12 | 1 | -7 | 58* | 0 | 3
COc1cc(OC)c(NC(=O)CCCn2c(=O)oc3ccccc32)cc1Cl | 13 | 3 | 0 | 0 | 13
O=C(Nc1cccc2c1CCCC2)c1cc([N+](=O)[O-])ccc1Cl | 55* | 31 | 0 | -3 | -21
Cc1ccc(OCC(=O)Nc2ccccc2F)cc1C | -9 | 0 | 6 | 3 | -5
CC1(C)CC(=O)C(C(c2cccnc2)C2C(=O)CC(C)(C)CC2=O)C(=O)C1 | -92 | -90* | -1 | -3 | 9
Cc1ccccc1NC(=S)N/N=C/c1ccc(O)cc1O | 20 | 16 | 4 | -1 | 58*
O=c1nc(/C=C/c2cccn2-c2ccc([N+](=O)[O-])cc2)cc(C(F)(F)F)[nH]1 | -4 | -8 | 0 | -1 | 0
COc1cc(C(=O)NCCc2nc3ccccc3n2C)cc(OC)c1OC | 11 | 7 | 95* | 1 | -17
CN1CCC(=NNc2ccc(S(=O)(=O)N3CCOCC3)cc2[N+](=O)[O-])CC1 | 98* | 47 | -1 | -3 | -2
c1ccc(Cc2nc3ccccc3o2)cc1 | -84 | -81* | 1 | 10 | 4
COc1ccc(NC(=O)Nc2cccc3c2O[C@@H](CN(C)S(C)(=O)=O)[C@H](C)CN([C@@H](C)CO)C3=O)cc1 | · | · | · | · | -3
COc1ccccc1NC(=O)CC1C(=O)Nc2ccccc2N1C(=O)c1ccccc1 (stereo not given) | -13 | -2 | 2 | -1 | 8
O=C(Nc1ccccc1Cl)Nc1ccccc1Cl | 8 | 10 | 0 | 1 | -1
Cc1cccc(-n2ncc3c(N(C)C4CCCCC4)ncnc32)c1 | -92 | -91* | -2 | · | -5
CO[C@@H]1CN(C)C(=O)c2ccc(NC(=O)Nc3ccccc3)cc2OC[C@@H](C)N(CC2CC2)C[C@@H]1C | · | · | · | · | -6
Cc1noc(C)c1S(=O)(=O)Nc1ccc2c(c1)C(=O)N([C@@H](C)CO)C[C@@H](C)[C@@H](CN(C)C(=O)Cc1ccccc1)OCCCC[C@@H](C)O2 | · | · | · | · | -8
NC(=O)c1c(N)sc2c1CCCC2 | -16 | 0 | 0 | -4 | -1
CCCCNc1cc(NC(C)=O)cc2cc(OC)c(OC)cc12 | 76* | 59 | 0 | 2 | 3
Nc1ccc(NC(=O)c2ccco2)c(Cl)c1 | 56* | 18 | 0 | -9 | 3
